Compounds with a hit are over-represented: about 4.8% of the library has one in this group of screens.
DAX1 inh-1: NR0B1 (DAX1) inhibition. HEK293 Gal4-DAX1 luciferase reporter, luminescence. inhibition, % at 6.75 µM. actives 0.99% (n = 340,000). AID 504766;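 active = inhibition above the mean over all tested compounds plus 3 SD, cut at about 4.2% in these data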;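 also: 0% = DAX1-transfected cells with DMSO and 100% = empty-vector control cells with DMSO; inhibition shows as a rise in luminescence from relieved DAX1 repression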
Target sequence (P51843 207-470 limits assumed): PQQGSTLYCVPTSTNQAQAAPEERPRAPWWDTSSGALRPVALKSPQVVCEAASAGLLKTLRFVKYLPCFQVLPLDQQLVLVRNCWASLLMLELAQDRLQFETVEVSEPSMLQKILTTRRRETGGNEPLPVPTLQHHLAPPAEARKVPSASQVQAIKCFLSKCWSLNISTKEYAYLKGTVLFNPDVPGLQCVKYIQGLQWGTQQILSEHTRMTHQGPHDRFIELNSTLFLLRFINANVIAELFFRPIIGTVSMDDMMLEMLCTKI
ssDAF12 agonist: activates DAF-12 receptor from parasite S. stercoralis; actives 1% (n = 370,000); activation, % at 6.8 µM; HEK293 ssDAF-12/GRIP1 lit1-tk-luc reporter, luminescence; % of 3 µM dafachronic acid response;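 active = activation above the mean over all tested compounds plus 3 SD, cut at about 0.9% in these data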;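 also: 0% = DMSO-only wells and 100% = 3 µM delta7-dafachronic acid wells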
hgDAF12 agonist: hgDAF-12 agonism, primary luciferase screen | HEK293 GAL4-hgDAF12 UAS-luciferase reporter, agonist luminescence; normalized to butyrate control | activation, % at 6.8 µM | AID 687014 | actives 1.8% (n = 370,000);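 active = activation above a cutoff set at the mean of all screened compounds plus 3 SD, cut at about 10% in these data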;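 also: 0% = DMSO wells and 100% = sodium butyrate wells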
DAX1 inh-2: DAX1 (NR0B1) inhibition, primary screen | HEK293T StAR-luciferase reporter, SF-1/DAX-1 repression relief | inhibition, % at 6.8 µM | actives 1.1% (n = 370,000) | AID 652010;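 active = inhibition above the mean over all tested compounds plus 3 SD, cut at about 3.6% in these data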;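 also: 0% = DAX-1 cells with DMSO and 100% = cells lacking DAX-1 with DMSO; higher inhibition means more luminescence from relief of DAX-1 repression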
NR1D1 modulator: modulators of human Rev-erb alpha DNA binding; P20393; actives 0.79% (n = 370,000); Rev-erbα–FITC-DNA binding, fluorescence polarization, 90 min; activity, % at 10 µM;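 active = activity above about 14%, limit read from the data; passing the limit was not always enough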;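 also: 0% = DMSO wells with 35 nM protein and 100% = DMSO wells with 750 nM protein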
Target sequence (P20393 whole entry, looked up): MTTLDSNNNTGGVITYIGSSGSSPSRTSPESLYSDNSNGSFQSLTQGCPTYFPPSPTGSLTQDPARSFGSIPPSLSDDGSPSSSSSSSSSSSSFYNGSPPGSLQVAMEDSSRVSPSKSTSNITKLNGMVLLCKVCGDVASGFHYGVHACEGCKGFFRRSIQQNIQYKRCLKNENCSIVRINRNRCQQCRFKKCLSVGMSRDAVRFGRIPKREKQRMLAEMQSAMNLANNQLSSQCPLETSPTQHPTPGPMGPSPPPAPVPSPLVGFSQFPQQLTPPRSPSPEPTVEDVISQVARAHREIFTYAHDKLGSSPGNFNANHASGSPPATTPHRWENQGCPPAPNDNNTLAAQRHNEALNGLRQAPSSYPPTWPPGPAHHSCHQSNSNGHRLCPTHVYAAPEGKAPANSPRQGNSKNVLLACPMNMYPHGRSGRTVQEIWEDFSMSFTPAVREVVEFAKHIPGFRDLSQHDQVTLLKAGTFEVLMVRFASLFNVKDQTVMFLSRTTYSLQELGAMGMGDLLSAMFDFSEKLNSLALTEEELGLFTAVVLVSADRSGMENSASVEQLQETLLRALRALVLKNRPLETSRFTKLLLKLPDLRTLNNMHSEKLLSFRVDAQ
hcDAF12 agonist: activators of H. contortus DAF-12 nuclear receptor. actives 1.4% (n = 370,000). activation, % at 6.8 µM. AID 652067. HEK293 hcDAF-12 lit1-tk-luc reporter, luminescence; 0% DMSO, 100% Δ7-dafachronic acid;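 active = activation above the mean of all tested compounds plus 3 SD, cut at about 5.5% in these data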;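 also: 100% = response to 3 µM Δ7-dafachronic acid high control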
DAX1 conf: NR0B1 (human) inhibition, confirmation; shares compounds with DAX1 inh-2; HEK293T StAR-promoter luciferase reporter, SF-1/DAX-1 repression; inhibition, % at 6.8 µM; actives 87% (n = 2,400);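 active = inhibition above the average of every tested compound plus 3 SD, cut at about 3.8% in these data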;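 also: 0% = DAX-1 cells with DMSO and 100% = no DAX-1 control cells with DMSO; active compounds raise luminescence by relieving repression of the StAR reporter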
SF1 mutant ctr: nonselective inhibitor or artifact in SF-1 mutant DAX1 counter-screen; shares compounds with DAX1 inh-2; HEK293 StAR-luciferase, SF-1 AF2 mutant, luminescence; inhibition, % at 6.8 µM; actives 78% (n = 2,400); AID 652136;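 active = inhibition above the mean of all tested compounds plus 3 SD, cut at about 3% in these data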;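 also: 0% = DAX-1 transfected cells with DMSO and 100% = cells without DAX-1 with DMSO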
LXRb hcDAF ctr: counter-screen for hcDAF-12 agonists: agonists of human LXR-beta. shares compounds with hcDAF12 agonist. HEK293 Gal4-LXR tk-luc reporter, luminescence, 24 h; normalized: DMSO 0%, positive control 100%. AID 743027. 3,400 tested, under 10 active. activation, % at 6.8 µM;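 active = mean percent activation of the reporter above a cutoff set as the average over tested compounds plus their standard deviation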
hcDAF12 conf: confirmation of H. contortus DAF-12 agonists; shares compounds with hcDAF12 agonist; HEK293 hcDAF-12 lit1-tk-luc reporter, luminescence; % of Δ7-dafachronic acid response; activation, % at 6.8 µM; actives 61% (n = 3,400); AID 743032;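 active = mean activation across triplicate tests above the threshold derived from the earlier primary screen, cut at about 5.5% in these data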;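 also: 0% = DMSO only wells and 100% = 3 µM Δ7-dafachronic acid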
hgDAF12 ag: confirmation of H. glycines DAF-12 agonists. activation, % at 6.8 µM. AID 743050. HEK293 GAL4-hgDAF12 luciferase reporter, agonist mode; percent of butyrate response. actives 80% (n = 3,300). shares compounds with hgDAF12 agonist;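 active = mean activation over triplicate wells above the hit cutoff derived from the earlier primary screen, cut at about 11% in these data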;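 also: 0% = DMSO low control and 100% = 2 mM sodium butyrate high control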
LXR ag 2: LXR-beta agonism as DAF-12 counter-screen; shares compounds with hgDAF12 agonist; HEK293 Gal4-LXR luciferase reporter, 24 h; activation, % at 6.8 µM; 3,300 tested, under 10 active;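 active = mean activation of the triplicate above a set limit carried over from the primary screen, none filed active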
Rev-erbA confirm: Rev-erb alpha (human) modulation, hit confirmation; shares compounds with NR1D1 modulator; Rev-erb alpha FITC-DNA binding, fluorescence polarization, 90 min; activation, % at 25 µM; actives 61% (n = 3,000);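 active = activation at or above a set limit, or at least 3 SD above the negative control mean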;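 also: 0% = 35 nM protein with DMSO and 100% = 750 nM protein high control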
RORg DNA counter: RORgamma DNA-binding activity, dose-response counter-screen; shares compounds with NR1D1 modulator; purified RORgamma protein-FITC-DNA binding, fluorescence polarization; IC50, µM; actives 8% (n = 910);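 active = Compounds whose fitted half-maximal concentration for disrupting protein-DNA binding is below 10 micromolar; the record names Rev-erb in its text, so the target is in doubt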
Active calls of the source: *; i = inactive; / = no result shown; ! = not active in a repeat.

SMILES | DAX1 inh-1 | ssDAF12 agonist | hgDAF12 agonist | DAX1 inh-2 | NR1D1 modulator | hcDAF12 agonist | DAX1 conf | SF1 mutant ctr | hgDAF12 ag | LXR ag 2 | others
Cc1ccc2nc(-c3ccc(NC(=O)CCN4C(=O)c5ccccc5C4=O)cc3)sc2c1 | -0.3 | 0.9* | 16.8* | 5.9* | -2.7 | 8.7* | 15.4* | 4.5* | 21.4* | 1.4 | LXRb hcDAF ctr=1.5;hcDAF12 conf=8.3*
CC(=O)Nc1ccc2nc(NC(=O)COc3ccccc3)sc2c1 | -0.7 | -1.4 | 2.1 | -0.2 | 2.6 | -0.2 | / | / | / | /
Cc1ccc(C(=O)CC(SCC(=O)O)c2ccc([N+](=O)[O-])cc2)cc1 (stereo not given) | -1.9 | -1.0 | 0.8 | 0.6 | -1.7 | 0.7 | / | / | / | /
COC(=O)c1sccc1N/N=C/c1cccc(OC)c1O | -2.1 | 1.3* | 19.1* | 3.0 | -1.2 | 11.8* | / | / | 24.5* | 1.2 | LXRb hcDAF ctr=1.6;hcDAF12 conf=9.0*
Oc1c(C2=NCCNC(C(F)(F)F)=C2)ccc2ccccc12 | 2.0 | 0.9 | 19.1* | 4.7* | 17.9* | 3.5 | 6.5* | 4.6* | / | / | Rev-erbA confirm=7.3
Cc1ccc2nc(-c3ccc(F)cc3)c(Cc3ccccc3C(F)(F)F)n2c1 | / | 1.7* | 13.9* | 4.7* | 16.9* | 4.9 | 2.4 | 4.6* | 6.3 | 0.3 | Rev-erbA confirm=-0.7
O=C(NC(=S)Nc1ncccn1)c1ccc(Cl)cc1Cl | 5.1* | 0.5 | 15.7* | 6.7* | -22.4 | 2.2 | 14.4* | 9.8* | 14.0* | 0.6
COc1ccccc1-c1noc(-c2ccncc2)n1 | 1.1 | -1.0 | 4.6 | 0.1 | -2.7 | 0.0 | / | / | / | /
C[C@H]1[C@@H](OC(=O)NCc2ccccc2Cl)CC[C@@]23CCCN2C(=O)CCC[C@@H]13 | / | -1.9 | 1.5 | / | 0.7 | -1.4 | / | / | / | /
Cc1ccc(NC(=O)/C(Cl)=C/c2ccccc2)cc1C | 1.6 | 1.0* | 19.9* | 7.0* | -2.4 | 9.7* | 19.5* | 8.2* | 21.4* | 1.1 | LXRb hcDAF ctr=1.8;hcDAF12 conf=8.4*
Cc1nn2c(-c3ccc(F)cc3)ccnc2c1Br | 1.4 | -0.7 | -0.6 | 0.1 | 5.8 | -1.5 | / | / | / | /
CCOCC(=O)Nc1cc(C(=O)NCCc2ccccc2)ccc1Cl | 1.9 | -0.1 | 14.3* | 4.5* | -0.3 | 3.9 | 9.0* | 4.3* | 12.9* | 0.4
CCCn1c(-c2ccc(C(=O)OC)cc2)nc2c1c(=O)[nH]c(=O)n2Cc1ccccc1 | -0.5 | -0.5 | -2.1 | 0.1 | 3.1 | -0.5 | / | / | / | /
CCOC(=O)CSc1nc2ccc(C)cc2cc1C#N | 3.8 | 0.5 | 14.3* | 5.6* | 10.9 | 8.9* | 13.1* | 10.0* | 20.1* | 0.8 | LXRb hcDAF ctr=0.9;hcDAF12 conf=3.6
CCN(CC)c1ccc(/C=N/NS(=O)(=O)c2ccc(CNC(C)=O)cc2)cc1 | -1.8 | -1.3 | -0.2 | -1.0 | -6.2 | 2.9 | / | / | / | /
CC(=O)Nc1ccc2nc(-c3ccccc3)cn2c1 | 1.1 | 0.5 | 20.9* | 6.0* | -4.0 | 4.3 | 10.0* | 6.6* | 16.6* | 0.8
COC(=O)c1c(-c2cccnc2)csc1NC(=O)c1ccc2c(c1)OCO2 | 0.8 | -0.2 | 6.2 | 8.2* | 20.4* | 3.0 | 12.1* | 6.8* | / | / | Rev-erbA confirm=-8.3
CCN1C(=O)/C(=C/C=C2/SCCN2C)SC1=S | 3.9 | 0.1 | 10.2 | 4.7* | 77.7* | 5.8* | 10.5* | 5.6* | / | / | Rev-erbA confirm=148.4*;RORg DNA counter=i
CCn1c(NC(=O)c2ccc(F)cc2)c2ccccc2nc1=O | 0.6 | -1.3 | 2.1 | -0.3 | 4.6 | -1.1 | / | / | / | /
CSc1ccc(/C=N/NC(=O)c2sccc2C)cc1 | 1.0 | 1.7* | 15.7* | 5.8* | 1.2 | 7.1* | 16.0* | 7.9* | 23.9* | 1.2 | LXRb hcDAF ctr=1.6;hcDAF12 conf=6.6*
Cc1ccc(Cc2c(-c3cccc(Cl)c3)nc3cc(C)c(Br)c(C)n23)cc1 | / | 0.2 | 4.4 | 0.4 | 7.9 | 2.0 | / | / | / | /
CCN(C)C(=O)CN1C(=O)C2CCCCN2C(=O)c2ccccc21 (stereo not given) | / | -0.9 | -2.3 | 0.1 | 4.0 | -0.8 | / | / | / | /
COC(=O)C[C@H]1CC[C@@H]2[C@@H](COc3ccc(NC(=O)Nc4cccc(C)c4)cc3C(=O)N2C)O1 | / | -0.6 | 4.0 | -0.6 | 3.4 | -1.1 | / | / | / | /
Cc1cccc(C(=O)Oc2csc(=S)n2C(=O)c2cccc(C)c2)c1 | -0.5 | -0.9 | -4.3 | 0.5 | 0.0 | -1.2 | / | / | / | /
N#C/C(=N\Nc1ccccc1)C(=N)N1CCOCC1 | 2.0 | -1.2 | 3.2 | 0.4 | -2.3 | 0.5 | / | / | / | /
SMILES | DAX1 inh-1 | ssDAF12 agonist | hgDAF12 agonist | DAX1 inh-2 | NR1D1 modulator | hcDAF12 agonist | DAX1 conf | SF1 mutant ctr | hgDAF12 ag | LXR ag 2 | others
CN(C(=O)CNC(=O)c1ccccc1OCC(=O)Nc1ccc(Br)cc1)c1ccccc1 | / | -2.0 | 1.2 | -3.3 | 5.5 | -2.9 | / | / | / | /
O=C(NC1CCCCN(Cc2cccc(F)c2)C1=O)c1cccc(C(F)(F)F)c1 (stereo not given) | / | -0.9 | 2.1 | 0.4 | -5.8 | 1.6 | / | / | / | /
N#C/C(=N\Nc1ccc(F)cc1)C(=N)N1CCCCCC1 | 4.4* | 0.4 | 14.4* | 7.0* | 0.3 | 9.2* | 14.6* | 4.0* | 17.9* | 0.8 | LXRb hcDAF ctr=1.4;hcDAF12 conf=7.3*
CCOC(=O)CSc1nc2cc(OC)ccc2cc1C#N | 2.0 | 0.9 | 13.4* | 4.8* | 29.5* | 7.2* | 14.9* | 8.1* | 20.0* | 1.0 | LXRb hcDAF ctr=1.1;hcDAF12 conf=5.1;Rev-erbA confirm=30.5*
Cc1cc(C)c2nc(SCC(=O)N3CC(=O)Nc4ccccc43)c(C#N)cc2c1 | -1.5 | -0.6 | -1.9 | 4.8* | 98.4* | -1.8 | 10.5* | -7.5 | / | / | Rev-erbA confirm=64.0*;RORg DNA counter=>40
COC(=O)C1CCN(C(=O)CSc2nc3ccc(OC)cc3[nH]2)CC1 | 0.9 | -1.3 | 0.5 | 0.5 | -5.5 | 0.1 | / | / | / | /
